From PubChem BioAssay (EPA / NIEHS)
Several values for one entry are separate records, joined by “and”; a condition that tells them apart may be missing. Identical values can stand only once. Inconclusive results are not listed. Some structures have more than one record in an assay (separate samples or runs), and their calls can disagree. Activity calls are given as the source filed them. The calls were made as follows, unless noted: active = hit-call score of the fitted dose curve at least 0.9, where 1 is the maximum; inconclusive = response in the unintended direction; inactive = score below 0.9.

tested on: guinea pig Dopamine Transporter (DAT), gene 100714898; assay: NVS_TR_gDAT: NovaScreen (NVS) Transporter Assay for guinea pig Dopamine Transporter (DAT) (AID 2283369);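 also: active compounds lower bound radioligand signal relative to DMSO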
Method in brief: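 Guinea pig striatal membranes, cell-free radioligand binding with filter-based scintillation counting, read 2 h after dosing. Loss of signal versus DMSO baseline; single-concentration primary (25 uM) then concentration-response up to 50 uM.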

Row | SMILES | outcome | AC50
1 | CCCN(CCC)c1c([N+](=O)[O-])cc(C(F)(F)F)cc1[N+](=O)[O-] | inactive | 
2 | Oc1cc(Cl)ccc1Oc1ccc(Cl)cc1Cl |  | 25.5 µM (active) and 25 µM (active)
3 | CC(C)OC(=O)Nc1cccc(Cl)c1 | inactive | 

target: Peroxisome proliferator-activated receptor gamma (Homo sapiens) (UniProt P37231); assay: NVS_NR_hPPARg: NovaScreen (NVS) Nuclear Receptor Binding Assay for human Peroxisome Proliferator-activated Receptor gamma (PPARg) (AID 2283370)
Sequence (P37231 whole entry, looked up): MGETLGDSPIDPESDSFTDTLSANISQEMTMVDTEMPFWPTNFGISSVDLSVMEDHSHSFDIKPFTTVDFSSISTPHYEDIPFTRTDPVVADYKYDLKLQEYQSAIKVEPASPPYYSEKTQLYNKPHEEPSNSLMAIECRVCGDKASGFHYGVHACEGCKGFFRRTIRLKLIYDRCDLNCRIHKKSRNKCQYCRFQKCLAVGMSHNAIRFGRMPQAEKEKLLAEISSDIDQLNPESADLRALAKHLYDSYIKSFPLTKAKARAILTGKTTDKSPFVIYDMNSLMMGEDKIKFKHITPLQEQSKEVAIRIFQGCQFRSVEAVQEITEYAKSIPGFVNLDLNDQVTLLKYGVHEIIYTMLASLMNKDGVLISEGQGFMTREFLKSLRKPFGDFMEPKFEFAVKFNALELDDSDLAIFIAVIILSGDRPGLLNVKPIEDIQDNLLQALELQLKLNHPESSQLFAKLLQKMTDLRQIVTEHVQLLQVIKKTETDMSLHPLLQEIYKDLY
Method in brief: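 Cell-free fluorescence polarization binding to human PPARg protein, read 2 h after dosing. Primary screen in duplicate at 25 uM, actives followed in concentration series; loss of signal relative to DMSO scored.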

Row | SMILES | outcome | AC50
4 | O=C1c2ccccc2C(=O)N1SC(Cl)(Cl)Cl | inactive | 
5 | CCC(C)Nc1c([N+](=O)[O-])cc(C(C)(C)C)cc1[N+](=O)[O-] (centres undefined) | inactive | 
6 | CC1(c2ccc(Oc3ccccc3)cc2)OC(=O)N(Nc2ccccc2)C1=O (centres undefined) | inactive | 
7 | COC(=O)c1ccccc1CS(=O)(=O)NC(=O)Nc1nc(OC)cc(OC)n1 | inactive | 
8 | Oc1cc(Cl)ccc1Oc1ccc(Cl)cc1Cl | inactive | 11.6 µM (active) and 16.2 µM (active) and 6.67 µM (active)

target: human Dopamine Transporter (DAT), SLC6A3 (gene 6531) (UniProt Q01959); assay: NVS_TR_hDAT: NovaScreen (NVS) Transporter Assay for human Dopamine Transporter (DAT) (AID 2283374);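 also: activity means loss of bound radioligand signal relative to DMSO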
Sequence (Q01959 whole entry, looked up): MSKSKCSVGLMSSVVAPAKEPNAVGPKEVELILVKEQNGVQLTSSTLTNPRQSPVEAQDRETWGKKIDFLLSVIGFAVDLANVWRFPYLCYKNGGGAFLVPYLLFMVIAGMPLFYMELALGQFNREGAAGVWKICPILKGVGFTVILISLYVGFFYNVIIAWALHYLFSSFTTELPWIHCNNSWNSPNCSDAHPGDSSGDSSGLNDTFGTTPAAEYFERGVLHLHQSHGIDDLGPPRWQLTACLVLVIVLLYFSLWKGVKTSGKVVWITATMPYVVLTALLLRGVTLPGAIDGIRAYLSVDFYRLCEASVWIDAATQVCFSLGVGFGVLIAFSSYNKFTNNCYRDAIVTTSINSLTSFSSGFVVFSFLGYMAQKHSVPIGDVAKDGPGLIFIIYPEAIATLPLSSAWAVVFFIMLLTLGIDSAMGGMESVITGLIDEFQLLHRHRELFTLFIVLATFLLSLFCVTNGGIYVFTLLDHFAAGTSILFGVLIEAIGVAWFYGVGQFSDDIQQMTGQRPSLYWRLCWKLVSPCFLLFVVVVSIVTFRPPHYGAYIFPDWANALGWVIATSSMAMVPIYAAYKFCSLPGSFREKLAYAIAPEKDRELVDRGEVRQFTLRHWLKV
Method in brief: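 Test chemicals were first screened in duplicate at 25 uM, with actives retested as concentration series. Displacement of a specific radioligand from cell-free human dopamine transporter was measured after 1 h by filtration and scintillation counting.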

Row | SMILES | AC50
9 | CC(C)N(C(=O)COc1nnc(C(F)(F)F)s1)c1ccc(F)cc1 | 13.6 µM (active)
10 | CCC(C)Nc1c([N+](=O)[O-])cc(C(C)(C)C)cc1[N+](=O)[O-] (centres undefined) | 8.98 µM (active)
11 | CCCN(CCC)c1c([N+](=O)[O-])cc(C(F)(F)F)cc1[N+](=O)[O-] | 25 µM (active)
12 | CCN(CC)C(=O)SCc1ccc(Cl)cc1 | 7.71 µM (active)
13 | Oc1cc(Cl)ccc1Oc1ccc(Cl)cc1Cl | 21.3 µM (active) [middle of 4 runs]
14 | CC(C)OC(=O)Nc1cccc(Cl)c1 | 16.3 µM (active)

target: human Norepinephrine Transporter (NET), SLC6A2 (gene 6530) (UniProt P23975); assay: NVS_TR_hNET: NovaScreen (NVS) Transporter Assay for human Norepinephrine Transporter (NET) (AID 2283377);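 also: cell-free membrane protein extracted from CHO cells expressing human NET; displacement of radioligand from human NET seen as loss of scintillation signal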
Sequence (P23975 whole entry, looked up): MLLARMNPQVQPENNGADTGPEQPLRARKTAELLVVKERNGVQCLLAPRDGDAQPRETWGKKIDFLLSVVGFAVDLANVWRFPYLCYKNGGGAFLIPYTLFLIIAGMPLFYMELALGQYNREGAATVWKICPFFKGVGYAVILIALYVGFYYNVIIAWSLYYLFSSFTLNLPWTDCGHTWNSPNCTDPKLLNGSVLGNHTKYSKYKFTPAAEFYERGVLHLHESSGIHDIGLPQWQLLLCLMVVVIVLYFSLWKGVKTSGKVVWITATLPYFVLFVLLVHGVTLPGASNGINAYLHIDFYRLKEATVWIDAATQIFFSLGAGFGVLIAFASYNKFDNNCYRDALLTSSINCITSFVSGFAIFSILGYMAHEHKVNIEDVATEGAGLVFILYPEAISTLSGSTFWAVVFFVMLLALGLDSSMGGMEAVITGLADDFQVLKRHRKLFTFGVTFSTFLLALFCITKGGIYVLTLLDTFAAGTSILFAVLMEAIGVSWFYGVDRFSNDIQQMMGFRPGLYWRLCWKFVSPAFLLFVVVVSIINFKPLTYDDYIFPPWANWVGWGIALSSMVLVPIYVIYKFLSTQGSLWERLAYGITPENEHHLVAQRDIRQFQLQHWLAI
Method in brief: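 Scintillation counts of filter-retained radioligand served as the readout, taken 1 h post-dosing in a cell-free CHO-derived system. Test chemicals ran first at 25 uM in duplicate; confirmed hits were retested across concentrations.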

Row | SMILES | AC50
15 | N#CN | 13 µM (active)
16 | Oc1cc(Cl)ccc1Oc1ccc(Cl)cc1Cl | 585 nM (active) [middle of 4 runs]
17 | CC(C)OC(=O)Nc1cccc(Cl)c1 | 6.63 µM (active)

target: Agonist Androgen Response Element (ARE), AR (gene 367) (UniProt P10275); assay: OT_AR_ARELUC_AG_1440: Odyssey Thera (OT) 24-hour CHO-K1 Luciferase Assay for Agonist Androgen Response Element (ARE) (AID 2283379)
Sequence (P10275 whole entry, looked up): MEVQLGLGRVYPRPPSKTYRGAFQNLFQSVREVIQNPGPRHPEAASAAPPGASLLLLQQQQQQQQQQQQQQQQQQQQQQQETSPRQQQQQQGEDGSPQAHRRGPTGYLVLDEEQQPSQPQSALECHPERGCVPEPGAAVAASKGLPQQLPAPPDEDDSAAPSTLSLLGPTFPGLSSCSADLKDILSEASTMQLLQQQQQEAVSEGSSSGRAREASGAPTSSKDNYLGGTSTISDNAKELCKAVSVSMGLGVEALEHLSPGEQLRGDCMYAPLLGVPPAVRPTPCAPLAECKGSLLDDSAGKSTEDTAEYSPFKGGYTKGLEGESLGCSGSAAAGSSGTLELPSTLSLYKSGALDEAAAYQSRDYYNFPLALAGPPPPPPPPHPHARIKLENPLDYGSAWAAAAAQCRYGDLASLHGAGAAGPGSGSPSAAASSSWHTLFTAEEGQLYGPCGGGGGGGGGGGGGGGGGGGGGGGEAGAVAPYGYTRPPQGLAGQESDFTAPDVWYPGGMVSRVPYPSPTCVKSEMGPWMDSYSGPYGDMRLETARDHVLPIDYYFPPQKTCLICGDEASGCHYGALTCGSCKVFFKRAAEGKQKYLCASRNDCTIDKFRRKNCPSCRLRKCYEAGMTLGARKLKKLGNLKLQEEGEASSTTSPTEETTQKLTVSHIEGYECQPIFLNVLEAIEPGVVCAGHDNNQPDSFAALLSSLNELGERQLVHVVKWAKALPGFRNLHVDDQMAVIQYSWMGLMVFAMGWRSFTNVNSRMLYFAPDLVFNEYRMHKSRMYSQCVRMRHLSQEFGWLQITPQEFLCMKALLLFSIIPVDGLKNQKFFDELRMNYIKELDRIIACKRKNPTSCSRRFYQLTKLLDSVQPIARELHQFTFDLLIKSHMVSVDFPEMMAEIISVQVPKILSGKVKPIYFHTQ
Method in brief: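 Agonist mode, 24 h exposure in CHO-K1 ARE-luciferase cells; values reflect luminescence induction over vehicle.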

Row | SMILES | outcome
18 | CCCN(CCC)c1c([N+](=O)[O-])cc(C(F)(F)F)cc1[N+](=O)[O-] | inactive
19 | CCOC1Oc2ccc(OS(C)(=O)=O)cc2C1(C)C (centres undefined) | inactive
20 | Cc1[nH]c(=O)n(C(C)(C)C)c(=O)c1Cl | inactive
21 | C#CCN1C(=O)COc2cc(F)c(N3C(=O)C4=C(CCCC4)C3=O)cc21 | inactive

target: Estrogen receptor beta (Homo sapiens) (UniProt Q92731); assay: OT_ER_ERbERb_1440: Odyssey Thera (OT) 24-hour HEK293T Protein-Complementation Assay for Estrogen Receptor-beta/-beta Homodimer (AID 2283380);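 also: fluorescence gain from ER beta LBD homodimer complementation read by laser scanning cytometry; scored as signal increase over DMSO baseline for both agonists and antagonists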
Sequence (Q92731 whole entry, looked up, the tested form may be a part): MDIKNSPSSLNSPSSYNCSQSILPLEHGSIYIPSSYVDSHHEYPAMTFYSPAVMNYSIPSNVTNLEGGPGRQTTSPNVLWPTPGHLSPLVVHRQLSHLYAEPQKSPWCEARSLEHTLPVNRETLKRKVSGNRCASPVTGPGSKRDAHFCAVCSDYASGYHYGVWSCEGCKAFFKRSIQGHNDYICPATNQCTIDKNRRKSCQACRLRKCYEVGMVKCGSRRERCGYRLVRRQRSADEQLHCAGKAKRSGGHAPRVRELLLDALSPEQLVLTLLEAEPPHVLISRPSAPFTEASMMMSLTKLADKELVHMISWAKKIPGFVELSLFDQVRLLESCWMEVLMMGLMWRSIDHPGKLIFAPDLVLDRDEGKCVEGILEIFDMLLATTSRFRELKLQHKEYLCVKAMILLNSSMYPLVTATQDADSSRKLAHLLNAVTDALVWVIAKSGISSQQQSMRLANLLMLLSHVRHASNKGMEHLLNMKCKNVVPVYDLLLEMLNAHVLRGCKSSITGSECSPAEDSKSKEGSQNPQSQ
Method in brief: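 Fluorescence increase, nuclear for agonists or whole-cell for antagonists, relative to DMSO vehicle, quantified by laser scanning cytometer after fixation and Draq5 staining. Readout from 24 h treatment of HEK293T cells carrying complementation-paired ER beta LBD (aa 310-547).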

Row | SMILES | outcome | AC50
22 | CNC(=O)/C=C(\C)OP(=O)(OC)OC | inactive | 
23 | O=C(NC(=O)c1c(F)cccc1F)Nc1ccc(OC(F)(F)C(F)OC(F)(F)F)c(Cl)c1 (centres undefined) | inactive | 
24 | CC(C)N(C(=O)COc1nnc(C(F)(F)F)s1)c1ccc(F)cc1 | inactive | 
25 | O=C1c2ccccc2C(=O)N1SC(Cl)(Cl)Cl | inactive | 
26 | CCC(C)Nc1c([N+](=O)[O-])cc(C(C)(C)C)cc1[N+](=O)[O-] (centres undefined) |  | 38.5 µM (active)
27 | OCCOc1ccccc1 | inactive | 
28 | N#CN | inactive | 
29 | CC1(c2ccc(Oc3ccccc3)cc2)OC(=O)N(Nc2ccccc2)C1=O (centres undefined) | inactive | 
30 | Clc1ccccc1-c1nnc(-c2ccccc2Cl)nn1 | inactive | 
31 | CNC(=O)Oc1cccc(N=CN(C)C)c1 | inactive | 
32 | O=C(Nc1ccccc1)Nc1cnns1 | inactive | 
33 | CCOC1Oc2ccc(OS(C)(=O)=O)cc2C1(C)C (centres undefined) | inactive | 
34 | Oc1cc(Cl)ccc1Oc1ccc(Cl)cc1Cl | inactive | 
35 | CC(C)OC(=O)Nc1cccc(Cl)c1 | inactive | 
36 | CNC(=O)Oc1ccccc1OC(C)C | inactive | 
37 | CCc1ccc(C(=O)NN(C(=O)c2cc(C)cc(C)c2)C(C)(C)C)cc1 | inactive | 
38 | CCOCN(C(=O)CCl)c1c(C)cccc1CC | inactive | 
39 | CCC(C)(NC(=O)c1cc(Cl)c(C)c(Cl)c1)C(=O)CCl (centres undefined) | inactive | 
40 | CN1CSC(=S)N(C)C1 | inactive | 
41 | C#CCN1C(=O)COc2cc(F)c(N3C(=O)C4=C(CCCC4)C3=O)cc21 | inactive | 

target: Estrogen receptor (Homo sapiens) (UniProt P03372); assay: OT_ERa_GFPERaERE_0480: Odyssey Thera (OT) 8-hour HeLa Transcription Induction Assay for Estrogen Receptor (AID 2283381; active = hit-call score of the fitted dose curve at least 0.9, where 1 is the maximum; inactive = score below 0.9)
Sequence (P03372 whole entry, looked up): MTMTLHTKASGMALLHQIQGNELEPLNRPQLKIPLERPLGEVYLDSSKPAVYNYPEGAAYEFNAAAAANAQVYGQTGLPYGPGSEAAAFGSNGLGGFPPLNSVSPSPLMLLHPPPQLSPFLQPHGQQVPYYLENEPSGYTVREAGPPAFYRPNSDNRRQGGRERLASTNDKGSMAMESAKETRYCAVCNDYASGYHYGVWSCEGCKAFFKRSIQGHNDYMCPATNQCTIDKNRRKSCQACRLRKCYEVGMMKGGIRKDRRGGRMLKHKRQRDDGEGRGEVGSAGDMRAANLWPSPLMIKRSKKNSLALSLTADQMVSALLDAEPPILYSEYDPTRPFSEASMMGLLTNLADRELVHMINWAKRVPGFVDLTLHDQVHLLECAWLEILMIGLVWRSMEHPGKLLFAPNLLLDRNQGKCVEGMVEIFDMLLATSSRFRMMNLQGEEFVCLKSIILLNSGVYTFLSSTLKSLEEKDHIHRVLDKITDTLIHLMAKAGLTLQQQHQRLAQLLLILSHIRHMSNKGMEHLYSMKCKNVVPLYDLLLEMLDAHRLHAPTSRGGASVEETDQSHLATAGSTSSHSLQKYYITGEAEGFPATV
Method in brief: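 HeLa cells dosed with compound and imaged by fluorescence microscopy at 8 h; GFP induction from an ERE reporter quantified by high-content image analysis and fitted as gain of signal against DMSO baseline.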

Row | SMILES | outcome | AC50
42 | CNC(=O)/C=C(\C)OP(=O)(OC)OC | inactive | 
43 | O=C(NC(=O)c1c(F)cccc1F)Nc1ccc(OC(F)(F)C(F)OC(F)(F)F)c(Cl)c1 (centres undefined) | inactive | 
44 | CC(C)N(C(=O)COc1nnc(C(F)(F)F)s1)c1ccc(F)cc1 | inactive | 
45 | O=C1c2ccccc2C(=O)N1SC(Cl)(Cl)Cl | inactive | 
46 | CCC(C)Nc1c([N+](=O)[O-])cc(C(C)(C)C)cc1[N+](=O)[O-] (centres undefined) | inactive | 
47 | OCCOc1ccccc1 | inactive | 
48 | N#CN | inactive | 
49 | CC1(c2ccc(Oc3ccccc3)cc2)OC(=O)N(Nc2ccccc2)C1=O (centres undefined) | inactive | 
50 | CCCN(CCC)c1c([N+](=O)[O-])cc(C(F)(F)F)cc1[N+](=O)[O-] | inactive | 
51 | Clc1ccccc1-c1nnc(-c2ccccc2Cl)nn1 | inactive | 
52 | CNC(=O)Oc1cccc(N=CN(C)C)c1 | inactive | 
53 | CCN(CC)C(=O)SCc1ccc(Cl)cc1 | inactive | 
54 | O=C(Nc1ccccc1)Nc1cnns1 | inactive | 
55 | CCOC1Oc2ccc(OS(C)(=O)=O)cc2C1(C)C (centres undefined) |  | 55.4 µM (active)
56 | CC(C)OC(=O)Nc1cccc(Cl)c1 | inactive | 
57 | CNC(=O)Oc1ccccc1OC(C)C | inactive | 
58 | CCc1ccc(C(=O)NN(C(=O)c2cc(C)cc(C)c2)C(C)(C)C)cc1 | inactive | 
59 | CCOCN(C(=O)CCl)c1c(C)cccc1CC | inactive | 
60 | CCC(C)(NC(=O)c1cc(Cl)c(C)c(Cl)c1)C(=O)CCl (centres undefined) |  | 13.6 µM (active)
61 | CN1CSC(=S)N(C)C1 | inactive | 
62 | Cc1[nH]c(=O)n(C(C)(C)C)c(=O)c1Cl | inactive | 
63 | C#CCN1C(=O)COc2cc(F)c(N3C(=O)C4=C(CCCC4)C3=O)cc21 | inactive | 
